POLH inh: DNA polymerase eta (human) inhibition; recombinant Pol eta, fluorescent DNA replication assay; Potency, µM (titrated, usually from 114 µM), actives largely listed as inhibitors; 390,000 compounds, 1.2% hits
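Pol eta (10 nM) was preincubated with compounds for 15 min at room temperature, after which fluorescent replication substrate (50 nM final) was added to start the reaction. Fluorescence was read kinetically at 0 and 10 min.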
TDP1 block: inhibitors of human tyrosyl-DNA phosphodiesterase TDP1 | Potency, µM (doses to about 130 µM), actives largely listed as inhibitors | AID 485290 | Q9NUW8 | 350,000 compounds, 0.28% hits | recombinant TDP1, AlphaScreen DNA substrate cleavage; also: nearly all actives have a fitted effect of over 40% in size
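Enzyme-compound mixtures sat 15 min at room temperature, followed by a 5 min reaction with 15 nM final substrate and 10 min with AlphaScreen beads. Recombinant human Tdp1 was used at 1 nM final.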
Pol iota inh: DNA polymerase iota (human) inhibition | Q9UNA4 | Pol iota fluorescent replication assay, 10 min | Potency, µM (titrated, usually from 115 µM), hits mostly inhibitors | 390,000 compounds, 1% hits | AID 588590
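Pol iota at 10 nM preincubated 15 min with compounds at room temperature; reaction started with fluorescent substrate, 50 nM final. Fluorescence read kinetically at 0 and 10 min; buffer-only wells as negative control.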
Pol beta inh: DNA polymerase beta (human) inhibition. P06746. Pol beta primer extension/strand displacement, fluorescence kinetic. Potency, µM (doses to about 114 µM), usual class: inhibitors. 340,000 compounds, 1.3% hits
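Values derive from four-parameter Hill fits of normalized kinetic data: reads at 0 and 10 min following addition of 50 nM substrate to 10 nM Pol beta preincubated 15 min with compound.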
FEN1 inhibitor: human FEN1 inhibition; Recombinant FEN1 flap cleavage, fluorescence, 15 min; P39748; 390,000 compounds, 0.35% hits; Potency, µM (doses to about 114 µM), hits mostly inhibitors; also: nearly all actives have a fitted effect of over 65% in size
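Nuclease activity of 10 nM FEN1 was measured after 15 min of room-temperature exposure to titrated compounds, by adding 50 nM flap substrate and reading plates at 0 and 15 min.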
Pol kappa inh: blocks human DNA polymerase kappa activity. Q9UBT6. purified Pol kappa, fluorescent DNA synthesis assay, 10 min. Potency, µM (top dose mostly 107 µM), most hits filed as inhibitors. 400,000 compounds, 0.53% hits
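Kinetic fluorescence readout at 0 and 10 min followed reaction start with substrate at 50 nM final. Beforehand, enzyme (10 nM Pol kappa) stood 15 min with compound at room temperature; buffer-only wells were negative controls.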
A number is an active result. This is a sample that favours compounds with a hit; in the whole collection about 2.4% have one here. Calls follow the shape of the dose curve; as a rule, active = well fitted curve in the direction sought with a large enough effect; inconclusive = small, poorly fitted or top-dose-only effect, or another doubt; inactive = no such curve, though single readings can be large; an effect the other way counts as inactive or inconclusive.

Results for Cc1ccc(S(=O)(=O)c2nc(-c3ccco3)oc2SC(C)c2ccccc2)cc1 (stereo unspecified) ?
POLH inh: inconclusive; TDP1 block: inactive; Pol iota inh: inconclusive; Pol beta inh: inconclusive; FEN1 inhibitor: inactive; Pol kappa inh: inactive

How did O=C1c2ccccc2-c2onc3c(N4CCN(CCO)CC4)cc(N4CCN(C(=O)c5ccco5)CC4)c1c23 do in these assays?
POLH inh: inconclusive; TDP1 block: inactive; Pol iota inh: inconclusive; Pol beta inh: inactive; FEN1 inhibitor: 45µM; Pol kappa inh: inactive

How did Cc1ccc(Cn2cccc2/C=C2/C(=N)N3C=CSC3=NC2=O)cc1 do in these assays?
POLH inh: 71µM; TDP1 block: inactive; Pol iota inh: inconclusive; Pol beta inh: inactive; FEN1 inhibitor: inactive; Pol kappa inh: inactive

What do the screens show for `O=C(N/N=C/c1ccc(O)c(Br)c1)c1cc2c(ccc3ccccc32)o1`?
POLH inh: inactive; TDP1 block: inactive; Pol iota inh: inactive; Pol beta inh: inactive; FEN1 inhibitor: inactive; Pol kappa inh: inactive

What do the screens show for `O=C(Nc1ccc2oc(-c3ccncc3)nc2c1)c1cccs1`?
POLH inh: inconclusive; Pol iota inh: inactive; Pol beta inh: 22µM; FEN1 inhibitor: inconclusive; Pol kappa inh: inactive

What do the screens show for `CCOc1ccc2nc3cc(NCc4ccc(OC)cc4)ccc3c(N)c2c1`?
POLH inh: 79µM; Pol iota inh: inactive; Pol beta inh: 28µM; FEN1 inhibitor: 22µM; Pol kappa inh: inactive

What do the screens show for `CCOc1ccc(-c2csc(/C(C#N)=C\c3ccc(O)c([N+](=O)[O-])c3)n2)cc1`?
POLH inh: 22µM; TDP1 block: inactive; Pol iota inh: inconclusive; Pol beta inh: 28µM; FEN1 inhibitor: 79µM; Pol kappa inh: inactive

How did O=C(/C=C/c1ccccc1Cl)N1CCC(c2nc3ccccc3o2)CC1 do in these assays?
POLH inh: inactive; TDP1 block: inactive; Pol iota inh: inactive; Pol beta inh: inactive; FEN1 inhibitor: inactive; Pol kappa inh: inactive

Results for N#Cc1c(N)oc(-c2ccco2)c1-c1ccco1 ?
POLH inh: inconclusive; TDP1 block: inconclusive; Pol iota inh: inconclusive; Pol beta inh: inactive; FEN1 inhibitor: inactive; Pol kappa inh: inconclusive

What do the screens show for `Oc1ccc(N=Nc2ccc(Br)cc2)c(O)c1`?
POLH inh: inactive; TDP1 block: inactive; Pol iota inh: inactive; Pol beta inh: inactive; FEN1 inhibitor: inactive; Pol kappa inh: inactive

What do the screens show for `Cc1c2c(=O)n(-c3nc4ccccc4s3)nc-2cc(O)n1Cc1ccccc1`?
POLH inh: 44.7µM; TDP1 block: inactive; Pol iota inh: 35.5µM; Pol beta inh: inconclusive; FEN1 inhibitor: inconclusive; Pol kappa inh: inconclusive

What do the screens show for `O=C(N/N=C/c1cc(O)ccc1Br)c1cccnc1`?
POLH inh: inactive; Pol iota inh: inactive; Pol beta inh: inactive; FEN1 inhibitor: inactive; Pol kappa inh: inactive

What do the screens show for `CCOc1cc(/C=C2\C(=N)N3N=C(CC)SC3=NC2=O)ccc1OCCOc1ccc(NC(C)=O)cc1`?
POLH inh: inactive; Pol iota inh: inactive; Pol beta inh: 50µM; FEN1 inhibitor: inactive; Pol kappa inh: inactive

Results for CC(=O)c1sc2nsc(SCCN3CCCC3)c2c1N ?
POLH inh: inactive; TDP1 block: inactive; Pol iota inh: 18µM; Pol beta inh: inactive; FEN1 inhibitor: inactive; Pol kappa inh: inactive

Results for Nc1c(C(=O)Nc2ccc(Br)cc2)sc2nc(-c3ccncc3)ccc12 ?
POLH inh: inactive; TDP1 block: 22µM; Pol iota inh: inconclusive; Pol beta inh: inactive; FEN1 inhibitor: inactive; Pol kappa inh: inactive

What do the screens show for `Cn1cccc1CC(=O)N/N=C/c1ccco1`?
POLH inh: inactive; TDP1 block: inactive; Pol iota inh: inactive; Pol beta inh: inconclusive; FEN1 inhibitor: inactive; Pol kappa inh: inactive

What do the screens show for `COC(=O)Cn1c(C(=O)N(C)C)cc2c1C[C@H]1CN(C(=O)c3ccccc3)[C@@](Cc3ccc(OC)cc3)(C(=O)OC)[C@@H]21`?
TDP1 block: inactive

How did COc1ccc(-c2csc(NC(=O)CSc3nc4ccccc4c(=O)[nH]3)n2)cc1 do in these assays?
POLH inh: inconclusive; TDP1 block: 79.4µM; Pol iota inh: 35.5µM; Pol beta inh: inactive; FEN1 inhibitor: inactive; Pol kappa inh: inconclusive

Results for CCOc1cc(C2NC(=O)c3c(sc4c3CCN(C)C4)N2)ccc1OC(=O)c1ccccc1Cl (stereo unspecified) ?
POLH inh: inactive; Pol iota inh: inconclusive; Pol beta inh: inactive; FEN1 inhibitor: 89µM; Pol kappa inh: inactive

Results for Cn1c(-c2ccc(N)cc2)nc2ccccc21 ?
POLH inh: inactive; TDP1 block: inactive; Pol iota inh: inactive; Pol beta inh: inactive; FEN1 inhibitor: inactive; Pol kappa inh: inactive

Results for Cc1oc2c(c1C(=O)c1ccccc1)C(=O)C(=O)c1ccccc1-2 ?
POLH inh: 20µM; TDP1 block: inactive; Pol iota inh: 0.89µM; Pol beta inh: 56µM; FEN1 inhibitor: inactive; Pol kappa inh: inactive

How did O=C1[C@@H]2[C@@H](CN3CN(c4ccccc4)N=C(c4ccccc4)[C@@]23c2ccccc2)C(=O)N1c1ccccc1 do in these assays?
POLH inh: inactive; Pol iota inh: inactive; FEN1 inhibitor: inactive; Pol kappa inh: inactive

Results for CN(C)CCCNc1nc(-c2ccccc2)nc2ccccc12 ?
POLH inh: inactive; TDP1 block: inactive; Pol iota inh: inactive; Pol beta inh: inactive; FEN1 inhibitor: inactive; Pol kappa inh: inactive

How did O=C(Nc1ccccc1Cl)N1CCC2(CC1)Oc1ccccc1C(=O)N2Cc1ccc(F)cc1 do in these assays?
POLH inh: inactive; TDP1 block: inactive; Pol iota inh: inactive; Pol beta inh: inactive; FEN1 inhibitor: inactive; Pol kappa inh: inactive

How did Cc1ccnc(NC(=O)c2cc3ccccc3o2)c1 do in these assays?
POLH inh: inactive; TDP1 block: inactive; Pol iota inh: inactive; FEN1 inhibitor: inactive; Pol kappa inh: inactive

Results for O=c1oc2c3c4c(cc2s1)CCCN4CCC3 ?
POLH inh: inconclusive; TDP1 block: 14µM; Pol iota inh: 11µM; Pol beta inh: 22µM; FEN1 inhibitor: inconclusive; Pol kappa inh: inconclusive

Results for Cc1cc(C)c(S(=O)(=O)NCCc2sc3nc(-c4ccc(F)cc4)nn3c2C)c(C)c1 ?
POLH inh: inactive; TDP1 block: inactive; Pol iota inh: inactive; Pol beta inh: inactive; FEN1 inhibitor: inconclusive; Pol kappa inh: inactive

How did Cc1cccc2nc(Cn3c(=O)n(CCCC(=O)NCc4ccco4)c(=O)c4ccccc43)cc(=O)n12 do in these assays?
POLH inh: inconclusive; TDP1 block: inactive; Pol iota inh: inconclusive; Pol beta inh: 22.4µM; FEN1 inhibitor: inactive; Pol kappa inh: inactive

Results for COC1=C/C(=C/c2c(N)n3c(nc2=O)sc2cc(S(C)(=O)=O)ccc23)C=CC1=O ?
POLH inh: 28µM; TDP1 block: inactive; Pol iota inh: inconclusive; Pol beta inh: inactive; FEN1 inhibitor: inactive; Pol kappa inh: inactive

Screens: PubChem BioAssay, National Center for Advancing Translational Sciences (NCATS)
